These results are taken from PubChem BioAssay (NCATS).

A short description of test [1]: Quantitative highthroughput screen to assess conditional lethalithy of NOMO1 cells grown in RPMI1640 with untreated serum (RPMI+s) (AID 1963876). Further: nearly all actives have a fitted effect of over 35% in size. Further: potency means the concentration at half of the fitted maximal effect.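 On viability: 100% = DMSO wells and 0% = empty wells without cells.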 In a few lines:
(§1)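 Each medium arm—HPLM with 10% dialyzed FBS, or RPMI1640 with 5 mM glucose and 10% untreated or dialyzed FBS—was screened against an 11-point, 3-fold compound titration for 48 h at 37 °C, with CellTiter-Glo luminescence as endpoint.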

The nature of test [2]: Quantitative highthroughput screen to assess conditional lethalithy of NOMO1 cells grown in RPMI1640 with dialyzed fetal bovine serum (RPMI+ds) (AID 1963877). Further: nearly all actives have a fitted effect of over 30% in size. Further: potency means the concentration at half of the fitted maximal effect.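 On viability: series mostly up to about 46 µM; 100% = DMSO control wells and 0% = empty wells.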 Put shortly: as §1
A short description of test [3]: Quantitative highthroughput screen to assess conditional lethalithy of NOMO1 cells grown in Human Plasma-Like Medium with dialyzed fetal bovine serum (HPLM+ds) (AID 1963878). Further: nearly all actives have a fitted effect of over 35% in size. Further: potency means the concentration at half of the fitted maximal effect.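 On viability: 100% = DMSO wells and 0% = empty wells on each plate.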 Put shortly:
as §1

Test [4] is described as follows: Quantitative highthroughput screen to assess conditional lethalithy of P12 Ichikawa cells grown in Human Plasma-Like Medium with dialyzed fetal bovine serum (HPLM+ds) (AID 1963879). Further: nearly all actives have a fitted effect of over 35% in size. Further: potency means the concentration at half of the fitted maximal effect. On viability: series mostly up to about 46 µM. Particulars: Potency: viability. In a few lines: as §1
Test [5] is described as follows: Quantitative highthroughput screen to assess conditional lethalithy of P12 Ichikawa cells grown in RPMI1640 with dialyzed fetal bovine serum (RPMI+ds) (AID 1963880). Further: nearly all actives have a fitted effect of over 35% in size. Further: potency means the concentration at half of the fitted maximal effect.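 On viability: 100% = DMSO wells and 0% = empty wells on each plate.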 Particulars: Potency: P12-Ichikawa viability. Put shortly:
as §1

Test [6] in a line: Quantitative highthroughput screen to assess conditional lethalithy of P12 Ichikawa cells grown in RPMI1640 with untreated serum (RPMI+s) (AID 1963881). Further: nearly all actives have a fitted effect of over 35% in size. Further: potency means the concentration at half of the fitted maximal effect.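 On viability: series mostly up to about 46 µM; 100% = DMSO wells and 0% = empty wells without cells.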 Particulars: Potency: viability. In a few lines: as §1
The nature of test [7]: Quantitative highthroughput screen to assess conditional lethalithy of SEM cells grown in Human Plasma-Like Medium with dialyzed fetal bovine serum (HPLM+ds) (AID 1963882). Further: nearly all actives have a fitted effect of over 35% in size. Further: potency means the concentration at half of the fitted maximal effect. On viability: series mostly up to about 46 µM. In a few lines: as §1
The nature of test [8]: Quantitative highthroughput screen to assess conditional lethalithy of SEM cells grown in RPMI1640 with unreated serum (RPMI+s) (AID 1963883). Further: nearly all actives have a fitted effect of over 35% in size. Further: potency means the concentration at half of the fitted maximal effect.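 On viability: 100% = DMSO wells and 0% = empty wells without cells.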 In a few lines: as §1
Test [9] is described as follows: Quantitative highthroughput screen to assess conditional lethalithy of SEM cells grown in RPMI1640 with dialyzed fetal bovine serum (RPMI+ds) (AID 1963884). Further: nearly all actives have a fitted effect of over 35% in size. Further: potency means the concentration at half of the fitted maximal effect.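 On viability: series mostly up to about 46 µM; 100% = DMSO control wells and 0% = empty wells without cells.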 In a few lines: as §1
Test [10] in a line: Cellular viability qHTS for adrenocortical cancer (ACC) cell line SW-13 (AID 1963989). Further: nearly all actives have a fitted effect of over 65% in size. Further: potency means the concentration at half of the fitted maximal effect.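 On activity (max response): cells grown in serum-free medium with ITS supplement; on the % scale 0 is the no-effect control and ±100 the full control effect.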 The following applies: SW-13 ACC cells viability, CellTiter-Glo, 48 h; activity (max response): active compounds read low. Put shortly: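 48 h treatment, SW-13 in ITS/DMEM serum-free; doses up to 46 uM; readout CellTiter-Glo luminescence; curve fit four-parameter logistic.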
Background: Quantitative high-throughput screening tests each substance at several concentrations.

Test [11] can be described thus: Cellular viability qHTS for adrenocortical cancer (ACC) cell line NCI-H295R (AID 1963990).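 Further: 0% = DMSO only wells and -100% = full killing with cytotoxic reference compound; nearly all actives have a fitted effect of over 60% in size.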 In a few lines:
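Compound titrations (up to 46 uM final) are applied to NCI-H295R cultures for 48 h at 37C. Viable cell number is estimated by CellTiter-Glo signal, normalised to DMSO and doxorubicin controls.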

Structures are written as SMILES. Inconclusive results are not listed. Unmarked numbers belong to inactive results. Activity calls are given as the source filed them. The call rests on the fitted dose curve; in most records, active means well fitted curve in the direction sought with a large enough effect; inconclusive means small, poorly fitted or top-dose-only effect, or another doubt; inactive means no such curve, though single readings can be large; an effect the other way counts as inactive or inconclusive.

Turning to `CN(C)CCC=C1c2ccccc2COc2ccc(CC(=O)O)cc21`, the Potency result in test [1], in [2], in test [3], in test [4], in test [5] and in [6] was “inactive” in each case. Further, the Potency result in test [7], in [8] and in test [9] was “inactive” in each case.

`CCC(CC)[C@H](NC(C)=O)[C@@H]1[C@H](O)[C@@H](C(=O)O)C[C@@H]1N=C(N)N`: the Potency result in test [1], in test [2], in [3], in [4], in test [5] and in [6] was “inactive” in each case. In addition, the Potency entry in [7], in test [8] and in test [9] was “inactive” throughout.

Take `CC1=C(CO)C(=O)O[C@@H]([C@@H](C)[C@H]2CC[C@H]3[C@@H]4C[C@H]5O[C@]56[C@@H](O)C=CC(=O)[C@]6(C)[C@@H]4CC[C@]23C)C1`: the Potency is 372 nM (active) in test [1]; 469 nM (active) in test [2]; 296 nM (active) in test [3]; 296 nM (active) in test [4]; 264 nM (active) in test [5]; 235 nM (active) in test [6]. Besides, the Potency in [7] was 235 nM (active); in test [8], 235 nM (active); in test [9], 264 nM (active).

`O=C(C=Cc1cccc(S(=O)(=O)Nc2ccccc2)c1)NO`: the Potency in test [1] is 17100 nM (active); in test [2], 12100 nM (active); in test [3], 13600 nM (active); in test [4] it was 4810 nM (active); in test [5] it was 6050 nM (active); in test [6], 4290 nM (active). Besides, the Potency in test [7] was 679 nM (active); in test [8], 605 nM (active); in test [9], 762 nM (active).

As to `NC(=O)c1ncn([C@@H]2O[C@H](CO)[C@@H](O)[C@@H]2O)c1O`, the Potency entry in [1], in test [2], in test [3], in test [4], in [5] and in [6] was “inactive” each time. For the same molecule, the Potency result in test [7], in test [8] and in test [9] was “inactive” each time.

As for `CC[C@H]1OC(=O)[C@H](C)C(=O)[C@H](C)[C@@H](O[C@H]2O[C@H](C)C[C@H](N(C)C)[C@@H]2O)[C@](C)(OC)C[C@@H](C)C(=O)[C@H](C)[C@H]2N(CCCCn3cnc(-c4cccnc4)c3)C(=O)O[C@]12C`, the Potency entry in test [1], in test [2], in test [3], in [4], in test [5] and in [6] was “inactive” in each case. The Potency result in [7], in [8] and in [9] was “inactive” each time.

As for `N#CC(c1ccnc(NCCc2cccnc2)n1)c1nc2ccccc2s1` (stereo not given), the Potency entry in test [1], in test [2], in [3], in test [4], in [5] and in test [6] was “inactive” throughout. In addition, the Potency result in test [7], in test [8] and in test [9] was “inactive” each time. Also, in test [10], the Potency was 25100 nM (active).

With `CC1(C)CC(O)CC(C)(C)N1[O]`, the Potency entry in [1], in test [2], in [3], in test [4], in test [5] and in [6] was “inactive” throughout. The Potency result in test [7], in [8] and in [9] was “inactive” in each case.

`COc1cc(F)c(C(C)C)cc1-c1ccc(C(F)(F)F)cc1CN1C(=O)O[C@H](c2cc(C(F)(F)F)cc(C(F)(F)F)c2)[C@@H]1C`: the Potency entry in test [1], in test [2], in test [3], in test [4], in [5] and in test [6] was “inactive” each time. Further, the Potency result in [7], in test [8] and in [9] was “inactive” in each case. In addition, the activity (max response) in [10] was -14.8%.

For the molecule `CCC(C=C[C@@H]1OC(=O)C=C[C@H]1C)=C[C@H](C)CC=CC(C)=C[C@@H](C)C(=O)[C@@H](C)[C@H](O)[C@@H](C)CC(C)=CC(=O)O`, the Potency in [1] was 110 nM (active); in [2], 87.7 nM (active); in [3] it was 78.2 nM (active); in [4], 110 nM (active); in test [5] it was 87.7 nM (active); in [6], 87.7 nM (active). In addition, the figures for the Potency in test [7], in [8] and in [9] were 34.9 nM (active), 15.6 nM (active) and 22 nM (active), respectively.

For the molecule `CC(=O)O[C@H]1C[C@@H]2CC[C@H]3[C@H]4C[C@H]([N+]5(C)CCCCC5)[C@@H](OC(C)=O)[C@@]4(C)CC[C@@H]3[C@@]2(C)C[C@H]1N1CCCCC1`, the Potency entry in [1], in test [2], in [3], in [4], in test [5] and in test [6] was “inactive” in each case. Further, the Potency entry in test [7], in test [8] and in test [9] was “inactive” throughout.

For `CCOC(=O)N1CCN([N+]([O-])=NOc2cc(ON=[N+]([O-])N3CCN(C(=O)OCC)CC3)c([N+](=O)[O-])cc2[N+](=O)[O-])CC1`, the Potency result in test [1], in test [2], in test [3], in test [4], in test [5] and in [6] was “inactive” in each case. The Potency result in test [7], in [8] and in test [9] was “inactive” throughout.

On to `C=C1[C@H](n2cnc3c(=O)[nH]c(N)nc32)C[C@H](O)[C@H]1CO`, for which the Potency in test [1] is 18700 nM (active); in test [2] it was 3720 nM (active); in test [3], 4180 nM (active); in [4] it was 2640 nM (active); in test [5], 1180 nM (active); in test [6], 2960 nM (active). The Potency is 187 nM (active) in [7], 526 nM (active) in test [8] and 46.9 nM (active) in [9].

Turning to `CO[C@H]1C=CC=C(C)C(=O)NC2=CC(=O)C(NCCN(C)C)=C(C[C@@H](C)C[C@H](OC)[C@@H](O)[C@@H](C)C=C(C)[C@@H]1OC(N)=O)C2=O`, the Potency in test [1] was 743 nM (active); in [2], 662 nM (active); in test [3], 662 nM (active); in test [4], 4690 nM (active); in test [5], 935 nM (active); in test [6], 743 nM (active). The values for the Potency in test [7], in test [8] and in test [9] were 166 nM (active), 148 nM (active) and 118 nM (active), respectively.

As to `Cc1cc(CS(=O)(=O)c2ccccc2)cc(OCc2ccc(CN3CCC[C@H]3CO)cc2)c1`, the Potency is 1050 nM (active) in test [1]; 1320 nM (active) in [2]; 662 nM (active) in [3]; 743 nM (active) in [4]; 1180 nM (active) in test [5]; 1050 nM (active) in test [6]. In addition, the Potency in test [7] is 590 nM (active); in test [8], 332 nM (active); in test [9], 526 nM (active).

As to `C[N+]1(C)[C@@H]2CC(OC(=O)[C@H](CO)c3ccccc3)C[C@H]1[C@H]1O[C@@H]12` (stereo not given in full), the Potency entry in test [1], in test [2], in [3], in test [4], in [5] and in [6] was “inactive” each time. The Potency entry in test [7], in [8] and in test [9] was “inactive” throughout.

As to `C#C[C@]1(O)CC[C@H]2[C@H]3CCc4cc(OC)ccc4[C@H]3CC[C@@]21C`, the Potency result in test [1], in test [2], in test [3], in test [4], in [5] and in [6] was “inactive” each time. Further, the Potency result in test [7], in [8] and in test [9] was “inactive” throughout.

Consider `C[C@H](O)[C@@H]1C(=O)N2C(C(=O)O)=C(S[C@@H]3CN[C@H](CNS(N)(=O)=O)C3)[C@@H](C)[C@@H]12`, for which the Potency entry in [1], in test [2], in test [3], in test [4], in test [5] and in test [6] was “inactive” in each case. Besides, the Potency entry in test [7], in test [8] and in [11] was “inactive” each time. Moreover, in test [10], the activity (max response) was 8.99%.
